Experiment [1] can be described thus: qHTS assay to identify small molecule antagonists of the glucocorticoid receptor (GR) signaling pathway - cell viability counter screen (AID 720693). Further: nearly all actives have a fitted effect of over 55% in size.
Experiment [2] can be described thus: qHTS assay for identifying genotoxic compounds that show differential cytotoxicity against isogenic chicken DT40 cell lines with known DNA damage response pathways - wild type cell line (AID 743012). Further: nearly all actives have a fitted effect of over 60% in size. Further: potency means the concentration at half of the fitted maximal effect. In outline:
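Viability of DNA repair-proficient chicken DT40 cells was assessed by CellTiter-Glo luminescence following 40 h compound exposure at 37 C/5% CO2.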
For orientation: In qHTS, concentration-response curves come from the screen itself.

The nature of experiment [3]: qHTS assay for identifying genotoxic compounds that show differential cytotoxicity against isogenic chicken DT40 cell lines with known DNA damage response pathways - Rev3 mutant cell line (AID 743014). Further: nearly all actives have a fitted effect of over 55% in size. Further: potency means the concentration at half of the fitted maximal effect.
The nature of experiment [4]: qHTS assay for identifying genotoxic compounds that show differential cytotoxicity against isogenic chicken DT40 cell lines with known DNA damage response pathways - Rad54/Ku70 mutant cell line (AID 743015). Further: nearly all actives have a fitted effect of over 60% in size. Further: potency means the concentration at half of the fitted maximal effect.
Experiment [5] can be described thus: qHTS assay to identify small molecule antagonists of the androgen receptor (AR) signaling pathway - cell viability counter screen (AID 743033; further: nearly all actives have a fitted effect of over 45% in size; further: potency means the concentration at half of the fitted maximal effect).
A short description of experiment [6]: qHTS assay to identify small molecule antagonists of the androgen receptor (AR) signaling pathway using the MDA cell line - cell viability counter screen (AID 743041; further: nearly all actives have a fitted effect of over 45% in size; further: potency means the concentration at half of the fitted maximal effect). In a few lines: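 Cytotoxicity counter screen: MDA-kb2 AR-luc cells, compound + R1881, 16 h, 37C, 0% CO2; CellTiter-Fluor added at 15.5 h, fluorescence read after 30 min.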
The nature of experiment [7]: qHTS assay to identify small molecule antagonists of the thyroid receptor (TR) signaling pathway - cell viability counter screen (AID 743064). Further: nearly all actives have a fitted effect of over 50% in size. Further: potency means the concentration at half of the fitted maximal effect. In a few lines: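 Compounds were tested on GH3.TRE-Luc cells in the presence of T3 at 1 nM final. Following 23.5 h at 37 °C, cell viability was quantified by CellTiter-Fluor.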
Experiment [8] in a line: qHTS assay to identify small molecule antagonists of the thyroid receptor (TR) signaling pathway (AID 743065). Further: nearly all actives have a fitted effect of over 55% in size. Further: potency means the concentration at half of the fitted maximal effect. In outline: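 GH3.TRE-Luc rat pituitary cells (two TREs driving luciferase) were dosed with compound, then stimulated with 1 nM T3 (final) for 23.5 h at 37 C. ONE-Glo luminescence was the read-out, with CellTiter-Fluor fluorescence as the cytotoxicity counter-screen.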

Experiment [9] concerns thyroid hormone receptor (rat, GH3 cells). Briefly: qHTS assay to identify small molecule agonists of the thyroid receptor (TR) signaling pathway (AID 743066; calls by dose curve).
For experiment [10], the target named is Estrogen receptor (Homo sapiens) (UniProt P03372). Briefly: qHTS assay to identify small molecule antagonists of the estrogen receptor alpha (ER-alpha) signaling pathway (AID 743069; active means well fitted curve in the direction sought with a large enough effect in the signal ratio in the repeat runs, not every such curve was filed as active; inconclusive means weak or mixed curves, or effect the other way; inactive means no such curve, though single readings can be large or run the other way; the % refers to the signal ratio; further: potency means the concentration at half of the fitted maximal effect). In outline:
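Beta-lactamase FRET fluorescence is read after 2 hr at room temperature with LiveBLAzer B/G substrate. Before that, ER-alpha-bla HEK293 cells sit 4 hr after plating, then receive compound plus 17beta-estradiol and incubate 18 hr at 37C.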

Experiment [11] can be described thus: qHTS assay to identify small molecule antagonists of the estrogen receptor alpha (ER-alpha) signaling pathway - cell viability counter screen (AID 743074; calls by dose curve;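 further: HEK293 cells carrying ER-alpha-UAS-bla reporter stimulated with 17beta-estradiol; nearly all actives have a fitted effect of over 45% in size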).
In experiment [12] the target is Estrogen receptor (Homo sapiens) (UniProt P03372). Briefly: qHTS assay to identify small molecule agonists of the estrogen receptor alpha (ER-alpha) signaling pathway (AID 743075; calls by dose curve;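 further: HEK293 GripTite cells with ER-alpha and UAS-driven beta-lactamase reporter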; further: potency means the concentration at half of the fitted maximal effect).
Estrogen receptor (Homo sapiens), sequence (P03372 whole entry, looked up): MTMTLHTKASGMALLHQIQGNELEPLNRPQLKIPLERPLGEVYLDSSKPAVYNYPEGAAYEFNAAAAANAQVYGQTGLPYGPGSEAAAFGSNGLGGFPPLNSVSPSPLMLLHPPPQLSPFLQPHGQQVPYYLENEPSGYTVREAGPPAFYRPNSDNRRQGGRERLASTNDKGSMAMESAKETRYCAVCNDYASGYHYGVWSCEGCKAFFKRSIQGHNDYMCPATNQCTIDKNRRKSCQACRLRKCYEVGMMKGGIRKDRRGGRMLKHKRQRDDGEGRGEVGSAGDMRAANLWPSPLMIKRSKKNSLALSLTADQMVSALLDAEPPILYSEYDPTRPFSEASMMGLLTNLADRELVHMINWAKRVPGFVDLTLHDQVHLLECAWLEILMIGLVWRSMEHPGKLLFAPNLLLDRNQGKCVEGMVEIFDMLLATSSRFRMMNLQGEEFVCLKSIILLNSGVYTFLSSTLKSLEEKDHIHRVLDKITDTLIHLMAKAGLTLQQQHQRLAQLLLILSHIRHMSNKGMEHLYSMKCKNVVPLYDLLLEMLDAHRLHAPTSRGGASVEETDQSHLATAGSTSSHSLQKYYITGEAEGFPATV
Experiment [13] has the same target. Briefly: qHTS assay to identify small molecule agonists of the estrogen receptor alpha (ER-alpha) signaling pathway using the BG1 cell line (AID 743079). Further: nearly all actives have a fitted effect of over 20% in size. Further: potency means the concentration at half of the fitted maximal effect.
The nature of experiment [14]: qHTS assay to identify small molecule antagonists of the estrogen receptor alpha (ER-alpha) signaling pathway using the BG1 cell line (AID 743080; calls by dose curve;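 further: BG1 cells stimulated with 17beta-estradiol alongside compound; series mostly up to about 70 µM; nearly all actives have a fitted effect of over 25% in size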). In a few lines:
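Quantitative HTS on the Tox21 10K library: BG1 cells with endogenous ER-alpha and ERE-luciferase reporter, 17beta-estradiol stimulation, 21.5 h compound exposure, luminescence endpoint with parallel fluorescence cytotoxicity counter-read.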

A short description of experiment [15]: qHTS assay to identify small molecule antagonists of the estrogen receptor alpha (ER-alpha) signaling pathway using the BG1 cell line - cell viability counter screen (AID 743081).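 Further: compound given together with 17beta-estradiol as the ER stimulus; nearly all actives have a fitted effect of over 45% in size.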 Further: potency means the concentration at half of the fitted maximal effect.
The next experiment deals with Aromatase (Homo sapiens) (UniProt P11511). Briefly: qHTS assay to identify aromatase inhibitors (AID 743083). Further: series mostly up to about 70 µM; nearly all actives have a fitted effect of over 55% in size.
Aromatase (Homo sapiens), sequence (P11511 whole entry, looked up): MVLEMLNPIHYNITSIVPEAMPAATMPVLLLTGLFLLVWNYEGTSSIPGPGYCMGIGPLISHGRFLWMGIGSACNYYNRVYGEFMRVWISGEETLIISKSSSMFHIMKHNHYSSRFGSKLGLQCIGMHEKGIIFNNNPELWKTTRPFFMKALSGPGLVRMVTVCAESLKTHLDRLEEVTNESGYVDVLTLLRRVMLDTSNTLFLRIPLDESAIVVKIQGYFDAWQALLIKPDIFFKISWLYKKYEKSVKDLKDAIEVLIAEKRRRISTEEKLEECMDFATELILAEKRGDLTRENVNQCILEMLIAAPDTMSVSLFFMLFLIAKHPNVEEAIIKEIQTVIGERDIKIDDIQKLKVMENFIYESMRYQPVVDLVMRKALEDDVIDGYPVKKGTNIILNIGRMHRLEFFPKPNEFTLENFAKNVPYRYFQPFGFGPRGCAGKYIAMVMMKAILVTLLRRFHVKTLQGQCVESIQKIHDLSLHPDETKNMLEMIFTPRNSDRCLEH
Experiment [16] has as its target Androgen receptor (Homo sapiens) (UniProt P10275). Briefly: qHTS assay to identify small molecule agonists of the androgen receptor (AR) signaling pathway (AID 743036; active means well fitted activation curve with a large enough effect in the signal ratio in the repeat runs, with a control signal flat, not every such curve was filed as active; inconclusive means weak or mixed curves, or effect the other way; inactive means no such curve, though single readings can be large or run the other way; the % refers to the signal ratio). In a few lines:
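Beta-lactamase under UAS control, stably integrated in HEK293 GripTite cells, reports receptor activation. After 16 h compound treatment, cells received FRET substrate for 2 h at room temperature before fluorescence reading.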

Experiment [17] has the same target. Briefly: qHTS assay to identify small molecule agonists of the androgen receptor (AR) signaling pathway using the MDA cell line (AID 743040; further: nearly all actives have a fitted effect of over 20% in size). In outline:
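Luciferase read-out, ONE-Glo, 30 min RT. Cells: MDA-kb2 AR-luc, MMTV promoter with AR and GR response elements. Compound exposure 16 h, 37C, 0% CO2, after 5 h pre-incubation. qHTS agonist mode.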

Experiment [18] shares this target. Briefly: qHTS assay to identify small molecule antagonists of the androgen receptor (AR) signaling pathway using the MDA cell line (AID 743042; further: nearly all actives have a fitted effect of over 55% in size). In a few lines: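 MDA-kb2 breast carcinoma cells carrying MMTV-luciferase (AR/GR responsive) were co-treated with compounds and the agonist R1881 for 16 h at 37C. Inhibition read as ONE-Glo luminescence; CellTiter-Fluor fluorescence measured in parallel for cytotoxicity.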

Experiment [19] has the same target. Briefly: qHTS assay to identify small molecule antagonists of the androgen receptor (AR) signaling pathway (AID 743035; active means well fitted inhibition curve with a large enough effect in the signal ratio in the repeat runs, not every such curve was filed as active; inconclusive means weak or mixed curves, or effect the other way; inactive means no such curve, though single readings can be large or run the other way; the % refers to the signal ratio). In a few lines: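 Reporter HEK293 cells were exposed to compounds and R1881 overnight (16 h, 37C); beta-lactamase activity was then quantified by FRET fluorescence.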

Values joined by “and” are separate entries in the source; they are usually repeats but may differ in a detail not shown here. Equal entries are not always repeated. Some structures have more than one record in an assay (separate samples or runs), and their calls can disagree. Active and inactive are the calls of the source. Unless noted, the call rests on the fitted dose curve; in most records, active means well fitted curve in the direction sought with a large enough effect in the repeat runs; inconclusive means weak or mixed curves; inactive means no such curve, though single readings can be large; an effect the other way counts as inactive or inconclusive.

Androgen receptor (Homo sapiens), sequence (P10275 whole entry, looked up): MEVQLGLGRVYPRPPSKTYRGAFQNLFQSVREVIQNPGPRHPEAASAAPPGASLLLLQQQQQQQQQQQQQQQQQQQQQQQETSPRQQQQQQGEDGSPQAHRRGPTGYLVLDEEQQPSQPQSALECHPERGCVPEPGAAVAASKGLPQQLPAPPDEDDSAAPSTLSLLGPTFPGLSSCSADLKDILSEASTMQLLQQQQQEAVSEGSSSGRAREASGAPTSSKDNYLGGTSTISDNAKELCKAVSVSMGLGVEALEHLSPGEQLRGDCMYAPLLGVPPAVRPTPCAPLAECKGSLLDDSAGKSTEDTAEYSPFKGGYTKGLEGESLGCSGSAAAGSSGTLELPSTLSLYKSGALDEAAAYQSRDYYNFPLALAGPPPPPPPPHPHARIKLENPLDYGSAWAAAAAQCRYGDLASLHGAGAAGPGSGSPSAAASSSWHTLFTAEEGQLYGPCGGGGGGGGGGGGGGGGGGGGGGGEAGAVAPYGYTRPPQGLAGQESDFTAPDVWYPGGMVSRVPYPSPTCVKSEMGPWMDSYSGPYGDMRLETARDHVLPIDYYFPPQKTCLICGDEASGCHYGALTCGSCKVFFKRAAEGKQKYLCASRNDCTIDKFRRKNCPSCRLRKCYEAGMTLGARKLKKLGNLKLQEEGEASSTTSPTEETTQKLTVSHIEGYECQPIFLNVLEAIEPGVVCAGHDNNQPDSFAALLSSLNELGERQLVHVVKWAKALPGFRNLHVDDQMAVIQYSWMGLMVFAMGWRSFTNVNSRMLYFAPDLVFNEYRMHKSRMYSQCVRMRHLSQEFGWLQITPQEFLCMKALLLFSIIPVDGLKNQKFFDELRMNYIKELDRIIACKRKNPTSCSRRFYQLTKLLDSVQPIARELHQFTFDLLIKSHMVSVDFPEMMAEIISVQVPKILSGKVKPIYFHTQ

As for `Nc1c(S(=O)(=O)O)cc(Br)c2c1C(=O)c1ccccc1C2=O`, the Potency result in experiment [1], in experiment [2], in experiment [3], in experiment [4], in [5] and in experiment [8] was “inactive” in each case. Also, the Potency entry (in [10]; in experiment [11]; in [12]; in experiment [13]; in experiment [14]; in the experiment with Aromatase (Homo sapiens)) was “inactive” throughout. Also, the Potency is 30.6 µM (active) in [6]; “inactive and 61.1 µM (active)” in [7]; 27.3 µM (active) in [15]. Also, the call in experiment [9] was inactive.

`CCCCOCCO`: the Potency result in experiment [1], in experiment [2], in experiment [3], in experiment [4], in experiment [5] and in experiment [6] was “inactive” each time. Moreover, the Potency result in experiment [7], in [8], in [10], in experiment [11], in experiment [12] and in experiment [13] was “inactive” in each case. Further, the Potency entry (in [14]; in experiment [15]; with Aromatase (Homo sapiens)) was “inactive” throughout. In experiment [9], the call was inactive.

With `Oc1ccc2ccccc2c1`, the Potency entry in experiment [1], in experiment [2], in experiment [3], in experiment [4], in [5] and in experiment [6] was “inactive” each time. Further, the Potency entry (in experiment [7]; in [11]; in experiment [15]; in the experiment with Aromatase (Homo sapiens)) was “inactive” throughout. For the same molecule, the result in [16], in [17] and in experiment [18] was inactive.

`O=C(Oc1ccccc1)c1ccc(O)cc1`: the Potency entry in experiment [1], in experiment [2], in [3], in experiment [4], in experiment [5] and in experiment [6] was “inactive” in each case. For the same molecule, the Potency entry (in experiment [7]; in experiment [8]; in experiment [11]; in experiment [15]; with Aromatase (Homo sapiens)) was “inactive” throughout. The call in experiment [9] was inactive.

As to `Oc1ccc(OCc2ccccc2)cc1`, the Potency result in experiment [1], in experiment [5], in experiment [6], in experiment [10], in [11] and in [15] was “inactive” in each case. Further, in the experiment with Aromatase (Homo sapiens), the Potency result is “inactive”. Moreover, the Potency in experiment [2] is 2.54 µM (active) and 8.45 µM (active); in [3] it was 2.85 µM (active) and 5.33 µM (active); in experiment [4], 4.52 µM (active) and 11.9 µM (active); in experiment [7] it was 9.02 µM (active); in experiment [12], 11.4 µM [activator] (active) and 53.8 µM [inconclusive] (active); in experiment [13] it was 8.04 µM (active) and 9.48 µM (active). For the same molecule, the call in [16], in [17] and in [18] was inactive.

As to `Cc1ccc(C)c(C)c1`, the Potency result in experiment [1], in experiment [2], in experiment [3], in [4], in experiment [5] and in experiment [6] was “inactive” each time. For the same molecule, the Potency entry in experiment [7], in [8], in experiment [10], in [11], in experiment [12] and in experiment [13] was “inactive” each time. The Potency entry (in [14]; in [15]; with Aromatase (Homo sapiens)) was “inactive” in each case. Also, the result in experiment [19], in experiment [16], in experiment [17], in experiment [18] and in experiment [9] was inactive.

Turning to `Clc1cc(Cl)c(Cl)cc1Cl`, the Potency entry in [1], in [2], in experiment [3], in experiment [4], in experiment [5] and in experiment [6] was “inactive” each time. Also, the Potency result in experiment [7], in [8], in experiment [10], in experiment [11], in [12] and in experiment [14] was “inactive” throughout. Further, the Potency result (in experiment [15]; in the experiment with Aromatase (Homo sapiens)) was “inactive” throughout. Besides, in [9], the molecule was called inactive. For the same molecule, the Potency in experiment [13] was 62.1 µM (active) and inactive.

As for `C[C@@H]1O[C@@H](OC[C@H]2O[C@@H](Oc3c(-c4ccc(O)c(O)c4)oc4cc(O)cc(O)c4c3=O)[C@H](O)[C@@H](O)[C@@H]2O)[C@H](O)[C@H](O)[C@H]1O`, the Potency result in experiment [1], in experiment [2], in [3], in experiment [4], in experiment [5] and in experiment [6] was “inactive” throughout. The Potency result (in experiment [11]; in experiment [15]; in the experiment with Aromatase (Homo sapiens)) was “inactive” throughout. The outcome in [19], in [16], in experiment [17], in [18] and in experiment [9] was inactive.

Consider `Cc1cc(Cc2ccc(N)c(C)c2)ccc1N`, for which the Potency entry in experiment [1], in experiment [5], in experiment [6], in experiment [7], in [8] and in [11] was “inactive” throughout. The Potency result in experiment [15] was “inactive”. In addition, the Potency was 61.1 µM (active) in experiment [2]; 68.6 µM (active) and 54.5 µM (active) in experiment [3]; 61.1 µM (active) and 68.6 µM (active) in [4]. Further, the outcome in experiment [9] was inactive.

On to `Nc1cc(-c2ccncc2)c[nH]c1=O`, for which the Potency entry in experiment [1], in experiment [2], in experiment [3], in [4], in experiment [5] and in experiment [6] was “inactive” each time. The Potency entry in experiment [7], in [10], in experiment [11], in experiment [12], in [13] and in experiment [14] was “inactive” throughout. Further, the Potency entry (in experiment [15]; in the experiment with Aromatase (Homo sapiens)) was “inactive” each time. For the same molecule, the outcome in experiment [19], in [16], in experiment [17], in experiment [18] and in experiment [9] was inactive.

On to `Clc1ccc(Cl)c(Cl)c1Cl`, for which the Potency result in experiment [1], in experiment [2], in experiment [3], in experiment [4], in [5] and in experiment [6] was “inactive” in each case. In addition, the Potency result (in experiment [7]; in experiment [8]; in [11]; in experiment [15]; in the experiment with Aromatase (Homo sapiens)) was “inactive” each time. The outcome in experiment [9] was inactive.

With `c1ccc2[nH]cnc2c1`, the Potency result in experiment [1], in [2], in experiment [3], in [4], in [5] and in experiment [6] was “inactive” throughout. The Potency result (in [7]; in experiment [8]; in [11]; in [15]; in the experiment with Aromatase (Homo sapiens)) was “inactive” each time. Moreover, in experiment [9], the outcome was inactive.

On to `O=S(=O)(O)c1cc(S(=O)(=O)O)c2c(N=Nc3ccccc3)c(O)ccc2c1`, for which the Potency result in experiment [1], in experiment [2], in [3], in experiment [4], in experiment [5] and in experiment [8] was “inactive” in each case. Moreover, the Potency result (in experiment [10]; in [11]; in experiment [12]; in experiment [13]; in experiment [14]; with Aromatase (Homo sapiens)) was “inactive” in each case. Further, the Potency is 27.4 µM (active) and 38.6 µM (active) in experiment [6]; 27.4 µM (active) and 68.6 µM (active) in [7]; 27.4 µM (active) and 30.6 µM (active) in [15]. The call in [9] was inactive.

Consider `CCCCC(CC)COC(=O)/C=C\C(=O)OCC(CC)CCCC` (stereo unspecified), for which the Potency result in experiment [1], in experiment [2], in experiment [3], in [4], in experiment [5] and in experiment [6] was “inactive” throughout. Also, the Potency result (in experiment [7]; in [8]; in experiment [11]; in experiment [15]; with Aromatase (Homo sapiens)) was “inactive” each time. Also, the outcome in experiment [19], in experiment [16], in [17], in [18] and in experiment [9] was inactive.

Take `CN(C)c1ccc(C(=N)c2ccc(N(C)C)cc2)cc1`: the Potency entry in experiment [1] and in experiment [12] was “inactive” throughout. The Potency in [2] was 5.38 µM (active) and 11.7 µM (active); in experiment [3], 2.4 µM (active) and 8.31 µM (active); in experiment [4], 3.81 µM (active) and 11.7 µM (active); in experiment [5], 34.2 µM (active) and 37.4 µM (active); in [6], 60.4 µM (active); in [7], 53.8 µM (active) and 26.3 µM (active). Besides, the Potency in experiment [8] was 7.6 µM (active) and 7.4 µM (active); in experiment [10], 37.4 µM [inconclusive] (active); in experiment [15], 30.3 µM (active) and 14.8 µM (active). Besides, in [9], the result was inactive.
